Assay outcomes as filed in PubChem.
Rin1 Abl inh: inhibitors of Rin1-Abl protein binding, primary screen, biochemical, TR-FRET; inhibition, % at 7.35 µM; hit rate 0.4% among 360,000; AID 588664, 2011; in the data active means inhibition above about 5%, passing the limit was not always enough
PfM18AAP inh-1: PfM18AAP inhibitors, malaria aminopeptidase, primary screen, biochemical, QFRET, recombinant enzyme; M18 aspartyl aminopeptidase (Plasmodium falciparum 3D7); H-Glu-NHMec fluorogenic cleavage; inhibition, % at 7.35 µM; hit rate 1.2% among 290,000; AID 1822, 2009;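 active means inhibition above the campaign mean inhibition over all tested compounds plus 3 SD, cut at about 28% in these data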;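 further: 0% = plate median of test compound wells and 100% = 2 mM ZnCl2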
Calb FLC: C. albicans growth inhibition with fluconazole, primary screen, CaCi-2 strain, Alamar Blue fluorescence. hit rate 0.57% among 300,000. C. albicans CaCi-2 (fluconazole-resistant clinical isolate) + fluconazole, 48 h. growth inhibition, % (test concentration not listed);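 active means growth inhibition above about 58% in most replicates, limit read from the data, passing the limit was not always enough; inconclusive means exactly half the replicates above a set limit; inactive means most replicates below a set limit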;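 further: all wells also contain fluconazole at 8 µg/ml as a sub-toxic cotreatment; 0% = median of DMSO wells and 100% = median of geldanamycin control wells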
CTSL1 counter-1: Fasciola hepatica cathepsin L1 inhibitors, primary screen, counter-screen for PFM18AAP inhibitor project, biochemical, QFRET, fluorogenic peptide substrate; recombinant F. hepatica cathepsin L1, Z-Leu-Arg-MCA fluorescence; inhibition, % at 5.96 µM; AID 1906, 2009; hit rate 0.49% among 300,000;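 active means inhibition above the mean of all tested compounds plus 3 SD, set per screening campaign, cut at about 17% in these data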;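 further: 0% = plate median of test compound wells and 100% = 1 µM Z-Phe-Ala-diazomethylketone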
PfM18AAP inh-2: PfM18AAP inhibitors, malaria aminopeptidase, confirmation, biochemical, QFRET, recombinant enzyme, triplicate | AID 2170, 2009 | H-Glu-NHMec fluorogenic cleavage | shares compounds with PfM18AAP inh-1 | hit rate 28% among 2,400 | inhibition, % at 7.35 µM;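 active means mean inhibition over replicate wells above the hit cutoff set for the earlier primary screen, cut at about 29% in these data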;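 further: 0% = median of test compound wells and 100% = 2 mM ZnCl2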
CTSL1 counter-2: cathepsin L1 inhibitors, retest, confirmation, counter-screen for PFM18AAP inhibitor project, biochemical, QFRET, triplicate. shares compounds with PfM18AAP inh-1. purified cathepsin L1, Z-Leu-Arg-MCA fluorescence. inhibition, % at 5.96 µM. 2,400 tested, under 10 active. AID 2178, 2009;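 active means average inhibition across replicates above the hit cutoff set in the earlier primary screen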;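 further: 0% = median of test compound wells and 100% = Z-Phe-Ala-diazomethylketone 1 µM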
Target sequence (P07711 whole entry, looked up): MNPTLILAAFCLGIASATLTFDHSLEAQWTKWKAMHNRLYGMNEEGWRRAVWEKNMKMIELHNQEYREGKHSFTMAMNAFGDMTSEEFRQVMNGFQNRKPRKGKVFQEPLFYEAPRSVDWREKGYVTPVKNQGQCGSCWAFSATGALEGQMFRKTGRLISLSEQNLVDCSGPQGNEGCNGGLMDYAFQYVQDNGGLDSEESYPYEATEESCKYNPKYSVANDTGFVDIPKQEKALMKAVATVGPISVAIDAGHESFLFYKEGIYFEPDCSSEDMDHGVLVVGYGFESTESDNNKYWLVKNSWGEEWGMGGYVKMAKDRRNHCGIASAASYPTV
Active calls of the source: *; ? = inconclusive; . = no result given. Most compounds without a hit are left out; they make up all but 2.1% or so of the library.

SMILES | Rin1 Abl inh | PfM18AAP inh-1 | Calb FLC | CTSL1 counter-1 | PfM18AAP inh-2 | CTSL1 counter-2
Cc1cc(NS(=O)(=O)c2ccc(Nc3nc(-c4ccc(O)cc4)cs3)cc2)no1 | -3 | 43* | 3 | -6 | 18 | -4
COc1ccc(OC)c(NC(=O)NC2(C(F)(F)F)Oc3ccccc3O2)c1 | -3 | 63* | 7 | 3 | -7 | 2
COc1cc(-c2ccc(NC(=O)NC3CC3)c(OC)c2)ccc1NC(=O)NC1CC1 | . | -4 | . | 5 | . | .
N#C/C(=C/c1ccc(O)c(O)c1)C(=O)NCc1ccc(Cl)cc1 | 3 | 38* | -9 | 1 | 5 | 0
CCCOC(=O)Nc1ccc(S(=O)(=O)Nn2cnnc2)cc1 | -2 | 48* | 8 | 4 | 51* | -4
CCOc1cccc(N)c1 | 3 | . | . | . | . | .
C=CCNC(=S)Nc1cccc(N)c1 | -1 | 9 | -5 | -4 | . | .
CCOC(=O)c1c(S(=O)(=O)NCc2ccc(C)o2)c(C)n(C)c1C | -3 | 1 | -27 | -5 | . | .
c1cc2c3c(cccc3c1)C(N1CCN(C3=Nc4cccc5cccc3c45)CC1)=N2 | . | -3 | . | . | . | .
CCNC(=S)NNc1nncc2ccccc12 | -5 | 36* | 11 | 0 | 11 | 2
N#Cc1c(-c2ccccc2)nc(SCC(=O)Nc2nnc(C(F)(F)F)s2)[nH]c1=O | -2 | 3 | 25 | 7 | . | .
O=C1C(=Cc2ccccc2O)SC(=S)N1CCCN1CCOCC1 | 1 | . | . | . | . | .
CCCCOc1ccccc1/C=N/NC(=O)CC#N | 1 | 38* | -6 | -6 | -13 | -6
Cc1ccc(F)cc1NC(=O)N1CCN(C2c3ccccc3-c3ccccc32)CC1 | 1 | -9 | -42 | -3 | . | .
CCN1C(=O)[C@H]2[C@@H](c3ccc(-c4cccc(Cl)c4)c(OC)c3)N3CCCC[C@@]3(C(=O)OC)[C@H]2C1=O | -3 | . | . | . | . | .
Cc1csc(N=Cc2ccc([N+](=O)[O-])o2)n1 | 3 | . | . | . | . | .
O=[N+]([O-])/C(C=Nc1ccccc1O)=C\Nc1ccccc1O | -4 | 34* | 0 | . | 18 | 2
C(=N\Nc1ccc2nncn2n1)/c1ccco1 | -3 | 34* | 1 | 3 | 3 | 2
Oc1ccc(O)c(-c2cnns2)c1 | -2 | 86* | 8 | -1 | 90* | 1
C=CCn1c(Cc2ccccc2)n[nH]c1=S | -2 | 34* | 16 | 0 | -5 | -1
Cc1ccc2c(c1)N(CC(=O)N1CCCCC1C)C(=O)CO2 (centres undefined) | 2 | -3 | 5 | 0 | . | .
Cc1ccc(N2C(=O)N(CC(=O)Nc3ccc(C)c(C)c3)C(=O)C2C)cc1 (centres undefined) | 3 | . | 7 | 0 | . | .
COc1ccccc1-n1c(=O)[nH]c2c(C(N)=O)nc(C3CCCCC3)nc21 | 0 | 7 | -8 | -1 | . | .
COc1cc(C2C(C(=O)c3cccs3)=C(O)C(=O)N2c2cc(C)on2)ccc1O (centres undefined) | 0 | 55* | 2 | -1 | -47 | -3
CC[n+]1c(C)sc2cc(C)ccc21 | 3 | 47* | -16 | -2 | -34 | 1
SMILES | Rin1 Abl inh | PfM18AAP inh-1 | Calb FLC | CTSL1 counter-1 | PfM18AAP inh-2 | CTSL1 counter-2
O=C1C(C=Nc2ccccc2O)=C(O)c2ccccc21 | -3 | 15 | -22 | 3 | . | .
COc1cc(C(=O)Nc2cc(S(=O)(=O)N3CCOCC3)ccc2N2CCOCC2)cc(OC)c1C | -1 | . | . | . | . | .
CCC(=O)/C=C1/Sc2ccccc2N1CC | 1 | 54* | -17 | 4 | 7 | 4
Cc1cc(C)c(S(=O)(=O)Nc2ccccc2C(=O)N2CCCC2)c(C)c1 | 1 | -3 | -3 | 1 | . | .
CC1=NN(c2ccccc2)C(=O)/C1=C/c1ccc[nH]1 | -3 | -4 | 10 | 0 | . | .
Cc1nn(C)cc1-c1n[nH]c(=S)n1-c1ccc(F)cc1 | 0 | 35* | -3 | 1 | -9 | -7
O=C(CSc1nc2ccccc2o1)N/N=C/c1ccc(O)c(O)c1 | 3 | 62* | 11 | -1 | 52* | -3
O=C(CSc1nnc(-c2ccccc2Br)o1)Nc1nncs1 | 0 | 44* | 6 | 2 | -2 | -4
CCOc1ccc(S(=O)(=O)Nc2ncn[nH]2)cc1 | 1 | 46* | -11 | 1 | 33* | -5
COc1ccc(-c2c(-c3ccsc3)oc3ccc(N4CCOCC4)cc23)cc1 | -3 | . | 10 | 4 | . | .
O=C(CCc1ccc(O)c(O)c1)NNC(=S)NCCc1ccccc1 | -1 | 68* | 5 | 14 | 30* | -1
Cc1ccc(N(CC(=O)NC(C)c2ccccc2)S(=O)(=O)c2cccs2)cc1 (centres undefined) | 1 | -3 | ? | -2 | . | .
O=S(=O)(Nc1cccc2cccnc12)c1ccccc1 | -1 | 0 | 0 | -2 | . | .
COc1cccc(/C=N/Nc2ncnc3c2[nH]c2ccc(C)cc23)c1OC | -1 | 9 | -2 | -2 | . | .
CC1(C)CC(=O)C=C(NNC(=O)c2ccc(N)cc2)C1 | 0 | 48* | 11 | 6 | 19 | 3
CC(C)NC(=O)CN1C(=O)C(C)(C)Oc2ccc(C(=O)NC3CCCCC3)cc21 | 2 | -2 | -8 | -1 | . | .
COc1cccc(OCCCCN2CC(C)OC(C)C2)c1 (centres undefined) | 1 | 15 | 0 | -4 | . | .
CC(C)(C)c1ccc(CC(=O)N2CCC2(C)C(=O)NS(=O)(=O)c2ccccc2Cl)cc1 (centres undefined) | -1 | . | . | . | . | .
O=C(Nc1cccc2ccccc12)c1csc([C@@H]2C[C@H](O)[C@@H](CO)O2)n1 | -4 | . | . | . | . | .
Cc1[nH]nc2c1C(c1cccs1)C(C#N)=C(N)O2 (centres undefined) | -1 | 35* | 2 | 1 | 21 | -4
O=C1CC(N2CCCCCC2)C(=O)N1c1ccc2c(c1)OCO2 (centres undefined) | -6 | -6 | 36 | -1 | . | .
CC1(C)NC(=O)N(CC(=O)N2CCN(c3cccc(Cl)c3)CC2)C1=O | 2 | . | . | . | . | .
CC1CC(C)(C)NC(=S)N1CCCC(=O)NCCc1ccc(Cl)cc1 (centres undefined) | 1 | -4 | -1 | 1 | . | .
Cc1cc(C)c(-n2c(SCCS(=O)(=O)c3ccc(F)cc3)n[nH]c2=O)c(C)c1 | 3 | 41* | 2 | 3 | -40 | 1
CCOC(=O)C1=CCN(S(=O)(=O)c2ccccc2Br)C1c1ccc(F)cc1 (centres undefined) | 2 | . | . | . | . | .
CSc1nc2nc3c(cn2n1)C(=O)CC(c1ccccc1)C3 (centres undefined) | 4 | 34* | 43 | 2 | -53 | -2
Cc1ccccc1C(=O)NNc1ccc([N+](=O)[O-])cc1 | 5 | 60* | -30 | 5 | 48* | 2
